# Laboratory results as given in PubChem BioAssay AID1259349 (Broad Institute, 2017).
# In all, about 17,000 compounds went through this assay and about 1,100 (6.5%) were called active.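 Rule for the calls: active = z-score of -3 or lower, meaning strong loss of probe binding signal; inactive = the rest.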 Shown is part of a subset that was picked to be rich in actives.
# Molecular target: Insulin-degrading enzyme (Homo sapiens) (UniProt P14735)
# Assay: displacers of FL-6b probe from IDE – biochemical, fluorescence anisotropy, probe displacement, primary screen (AID 1259349);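 note: His-tagged human IDE residues 42-1019 made in E. coli with 30 nM FL-6b probe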
# Details: purified IDE, FL-6b probe fluorescence polarization; at 20 µM; stronger effect = lower value
# Sequence of Insulin-degrading enzyme (Homo sapiens) (P14735 42-1019 limits assumed): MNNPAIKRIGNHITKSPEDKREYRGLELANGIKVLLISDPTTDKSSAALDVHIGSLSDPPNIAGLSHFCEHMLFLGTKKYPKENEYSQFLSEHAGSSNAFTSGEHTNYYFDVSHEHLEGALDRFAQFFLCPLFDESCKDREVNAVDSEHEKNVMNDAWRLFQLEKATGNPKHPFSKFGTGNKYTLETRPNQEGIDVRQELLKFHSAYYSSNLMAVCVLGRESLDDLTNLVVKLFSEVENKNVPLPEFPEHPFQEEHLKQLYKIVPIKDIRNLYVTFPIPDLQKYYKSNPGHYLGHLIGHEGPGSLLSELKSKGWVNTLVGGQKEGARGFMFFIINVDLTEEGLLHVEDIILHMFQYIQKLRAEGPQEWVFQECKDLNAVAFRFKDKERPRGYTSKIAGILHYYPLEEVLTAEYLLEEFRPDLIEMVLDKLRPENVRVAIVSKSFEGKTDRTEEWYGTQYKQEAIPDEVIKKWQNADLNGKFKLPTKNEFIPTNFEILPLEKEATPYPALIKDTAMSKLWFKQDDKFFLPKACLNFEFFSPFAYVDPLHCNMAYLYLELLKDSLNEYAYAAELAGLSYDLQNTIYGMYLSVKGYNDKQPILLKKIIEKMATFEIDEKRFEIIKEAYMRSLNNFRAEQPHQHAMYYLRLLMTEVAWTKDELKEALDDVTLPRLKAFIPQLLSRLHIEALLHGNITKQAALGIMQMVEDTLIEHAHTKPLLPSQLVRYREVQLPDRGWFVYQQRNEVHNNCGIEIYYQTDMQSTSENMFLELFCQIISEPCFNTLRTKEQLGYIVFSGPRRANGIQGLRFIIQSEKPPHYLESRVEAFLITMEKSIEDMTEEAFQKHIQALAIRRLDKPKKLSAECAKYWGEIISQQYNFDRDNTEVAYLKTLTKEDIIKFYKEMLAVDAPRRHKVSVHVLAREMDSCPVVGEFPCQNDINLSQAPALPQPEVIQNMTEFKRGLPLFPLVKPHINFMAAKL
row,SMILES,z-score
1,CC(C)C#Cc1ccc([C@H]2[C@H](CO)N3CCCCN(C(=O)c4ccc(F)cc4)C[C@@H]23)cc1,1.11 (inactive)
2,CCCC#Cc1ccc([C@H]2[C@@H](CO)N3CCCCN(S(=O)(=O)CC)C[C@H]23)cc1,3.29 (inactive)
3,C[C@H](NC(=O)C[C@@H]1C[C@@H]2c3cc(NS(=O)(=O)c4ccc(F)cc4)ccc3O[C@@H]2[C@@H](CO)O1)c1ccccc1,-0.633 (inactive)
4,C[C@@H](NC(=O)C[C@H]1CC[C@H]2[C@H](COc3ccc(NS(=O)(=O)c4ccc(Cl)cc4)cc3C(=O)N2C)O1)c1ccccc1,0.297 (inactive)
5,CC(C)CC#Cc1ccc([C@H]2[C@H]3CN(C(=O)CN4CCOCC4)CC(=O)N3[C@H]2CO)cc1,4.32 (inactive)
6,CO[C@H]1CN(C)C(=O)c2cc(NC(=O)NC(C)C)ccc2OC[C@H](C)N(C(=O)CN(C)C)C[C@H]1C,-0.369 (inactive)
7,COc1ccccc1NC(=O)N1CC(=O)N2[C@H](CO)[C@H](c3ccc(C#Cc4ccccc4)cc3)[C@H]2C1,-2.66 (inactive)
8,COc1ccc(CN(C)C[C@@H]2Oc3ccc(NC(=O)Nc4ccc5c(c4)OCO5)cc3CC(=O)N([C@H](C)CO)C[C@H]2C)cc1,1.72 (inactive)
9,COCCNC(=O)C[C@H]1CC[C@@H]2[C@H](COc3ccc(NC(=O)Nc4cccc(F)c4)cc3C(=O)N2C)O1,-0.769 (inactive)
10,COc1ccc(C#Cc2ccc([C@H]3[C@H]4CN(C(=O)c5cccnc5)CC(=O)N4[C@H]3CO)cc2)cc1,-0.5 (inactive)
11,CCCC#Cc1ccc([C@@H]2[C@H](CO)N3CCCCN(S(=O)(=O)c4ccccc4F)C[C@@H]23)cc1,-4.86 (active)
12,O=S(=O)(Cc1ccccc1)N1CCCCN2[C@H](CO)[C@@H](c3ccc(-c4cncnc4)cc3)[C@H]2C1,1.15 (inactive)
13,O=C(c1cccc(F)c1)N1CC(=O)N2[C@H](C1)[C@@H](c1ccc(C#Cc3ccc(F)cc3)cc1)[C@@H]2CO,2.4 (inactive)
14,COc1ccc(NC(=O)N2CC(=O)N3[C@H](CO)[C@@H](c4ccc(C#CCC5CCCC5)cc4)[C@H]3C2)cc1,2.81 (inactive)
15,Cc1cccc(-c2ccc([C@H]3[C@@H](CO)N4CCCCN(Cc5cncnc5)C[C@H]34)cc2)c1,-5.22 (active)
16,CC(C)C#Cc1ccc([C@@H]2[C@H]3CN(C(=O)NC(C)C)CCCCN3[C@H]2CO)cc1,1 (inactive)
17,COc1cccc(-c2ccc([C@@H]3[C@H]4CN(C(=O)c5cccnc5)CC(=O)N4[C@H]3CO)cc2)c1,-6.37 (active)
18,CNC[C@@H]1OCCCC[C@H](C)Oc2ccc(NC(=O)Nc3ccc(OC)cc3)cc2C(=O)N([C@H](C)CO)C[C@@H]1C,1.03 (inactive)
19,COc1ccc2c3c([nH]c2c1)[C@H](CO)N(Cc1ccc(F)cc1)CC31CCN(Cc2ccccn2)CC1,-1.44 (inactive)
20,CCNC(=O)c1cc2c(c(-c3cccc(-c4cncnc4)c3)n1)[C@H](CCO)N(C(C)=O)C2,-0.344 (inactive)
21,COCC(=O)Nc1ccc2c(c1)OC[C@@H](C)N(Cc1ccccc1C(=O)O)C[C@@H](C)[C@H](OC)CN(C)C2=O,1.82 (inactive)

row,SMILES,z-score
1,Cc1ccccc1-c1ccc([C@H]2[C@H](CO)N3C(=O)CN(C(=O)c4cccnc4)C[C@@H]23)cc1,-12.4 (active)
2,CN(C)C(=O)c1cccc(-c2ccc([C@H]3[C@H]4CN(C(=O)Cc5ccccc5)CC(=O)N4[C@H]3CO)cc2)c1,1.91 (inactive)
3,COc1cccc(C(=O)Nc2ccc3c(c2)C(=O)N(C)[C@H]2CC[C@@H](CC(=O)N[C@H](C)c4ccccc4)O[C@H]2CO3)c1,-4.24 (active)
4,O=C(C1CCC1)N1CC(=O)N2[C@H](CO)[C@H](c3ccc(C#CCc4ccccc4)cc3)[C@@H]2C1,-2.52 (inactive)
5,O=C1NCCCOCc2cn(nn2)CC[C@@H]1Cc1ccc(-c2ccccc2)cc1,-0.0302 (inactive)
6,CN(C)C(=O)c1cccc(-c2ccc([C@H]3[C@H](CO)N4C(=O)CN(C(=O)C5CCCCC5)C[C@@H]34)cc2)c1,1.54 (inactive)
7,CNC[C@H]1OCCCC[C@@H](C)Oc2ccc(NS(=O)(=O)c3ccc(F)cc3)cc2C(=O)N([C@H](C)CO)C[C@H]1C,0.482 (inactive)
8,Cc1noc(C)c1S(=O)(=O)Nc1ccc2c(c1)C(=O)N([C@@H](C)CO)C[C@@H](C)[C@H](CN(C)C(=O)Nc1cccc3ccccc13)OCCCC[C@H](C)O2,0.278 (inactive)
9,COc1ccccc1C#Cc1ccc([C@@H]2[C@@H](CO)N3CCCCN(S(C)(=O)=O)C[C@@H]23)cc1,-10.2 (active)
10,O=C(C[C@@H]1CC[C@H]2NC[C@H](O)COC[C@@H]2O1)NCCN1CCCCC1,0.878 (inactive)
11,OC[C@@H]1[C@H](c2ccc(C3=CCCC3)cc2)[C@H]2CN(Cc3ccncc3)CCCCN12,1.19 (inactive)
12,CCCNC(=O)C[C@@H]1CC[C@H]2[C@@H](COC[C@H](O)CN2C(=O)Nc2ccc(Cl)c(Cl)c2)O1,-0.531 (inactive)
13,O=C(c1ccc(F)cc1)N1CCCCN2[C@H](C1)[C@@H](c1ccc(C#CC3(O)CCCC3)cc1)[C@@H]2CO,-3.65 (active)
14,COCC#Cc1ccc([C@@H]2[C@@H](CO)N3CCCCN(C(=O)COC)C[C@@H]23)cc1,1.49 (inactive)
15,O=C(C[C@@H]1C=C[C@@H](NC(=O)c2ccc3c(c2)OCO3)[C@H](CO)O1)NC1Cc2ccccc2C1,0.748 (inactive)
16,CCCC#Cc1ccc([C@H]2[C@H](CO)N3CCCCN(C(=O)c4ccc5c(c4)OCO5)C[C@@H]23)cc1,1.25 (inactive)
17,COCC(=O)N1[C@H](CO)[C@H](c2ccccc2-c2ccc(C)cc2)[C@@H]1C#N,0.234 (inactive)
18,Cc1cccc(-c2ccc([C@@H]3[C@H](CO)N4CCCCN(Cc5ccncc5)C[C@@H]34)cc2)c1,-5.19 (active)
19,N#C[C@@H]1[C@@H](c2ccc(-c3ccccc3F)cc2)[C@@H](CO)N1C(=O)C1CC1,-5.9 (active)
20,CC(=O)N1CC2(C1)[C@H](c1ccccc1)[C@@H](CO)N2C(=O)Cc1ccccc1,-0.887 (inactive)
21,O=C(Cc1ccccn1)N[C@H]1CC[C@H](CCNS(=O)(=O)c2cccc(F)c2)O[C@@H]1CO,0.0602 (inactive)

row,SMILES,z-score
1,COc1ccc2c3c(n(C)c2c1)[C@@H](CO)N(CC1CC1)CC31CCN(C(=O)c2cccc(F)c2)CC1,0.882 (inactive)
2,O=C(c1ccncc1)N1CCCCN2[C@H](CO)[C@H](c3ccc(-c4ccccc4)cc3)[C@H]2C1,-4.53 (active)
3,COc1ccc(-c2ccc([C@@H]3[C@@H](CO)N4CCCCN(C(=O)NC(C)C)C[C@H]34)cc2)cc1,-4.12 (active)
4,O=C(Cc1ccccn1)N1CC(=O)N2[C@H](C1)[C@@H](c1ccc(-c3ccccc3)cc1)[C@@H]2CO,-6.31 (active)
5,Cc1cccc(-c2ccc([C@@H]3[C@H](CO)N4CCCCN(C(=O)c5ccc6c(c5)OCO6)C[C@@H]34)cc2)c1,-4.42 (active)
6,CN(C)CC#Cc1ccc([C@H]2[C@H](CO)N3CCCCN(CC4CC4)C[C@@H]23)cc1,3 (inactive)
7,COCC(=O)N1CCCCN2[C@H](CO)[C@@H](c3ccc(-c4ccc(OC)cc4)cc3)[C@@H]2C1,-2.67 (inactive)
8,CC(C)NC(=O)N1CCCCN2[C@H](CO)[C@@H](c3ccc(Br)cc3)[C@H]2C1,2.67 (inactive)
9,O=C(c1cccc(F)c1)N1CCCCN2[C@H](CO)[C@H](c3ccc(-c4ccncc4)cc3)[C@H]2C1,0.501 (inactive)
10,CC(=O)NC[C@H]1[C@H](c2ccccc2)[C@@H](CO)N1C(=O)Cc1cccnc1,5.37 (inactive)
11,N#Cc1ccc(-c2ccc([C@H]3[C@H](CO)N4C(=O)CN(C(=O)Cc5ccccc5)C[C@@H]34)cc2)cc1,1.44 (inactive)
12,O=C(c1ccc(F)cc1)N1CCCCN2[C@@H](CO)[C@H](c3ccc(-c4ccccc4)cc3)[C@@H]2C1,-0.452 (inactive)
13,COCC(=O)N1CC(=O)N2[C@H](CO)[C@@H](c3ccc(-c4ccccc4F)cc3)[C@H]2C1,-0.201 (inactive)
14,CCS(=O)(=O)Nc1ccc2c(c1)C(=O)N(C)[C@H]1CC[C@H](CC(=O)N[C@@H]3CCN(Cc4ccccc4)C3)O[C@H]1CO2,-0.74 (inactive)
15,CCCNC(=O)N1[C@H](C#N)[C@@H](c2ccccc2)[C@H]1CO,3.95 (inactive)
16,C[C@@H]1CCCCO[C@H](CN(C)S(=O)(=O)c2cn(C)cn2)[C@H](C)CN([C@H](C)CO)C(=O)c2cc(N(C)C)ccc2O1,-0.253 (inactive)
17,O=C(C1CCCC1)N1CC(=O)N2[C@H](CO)[C@H](c3ccc(Br)cc3)[C@H]2C1,3.78 (inactive)
18,COc1ccc(-c2ccccc2[C@H]2[C@@H](CO)N(C(=O)c3cccnc3)[C@H]2C#N)cc1,0.00658 (inactive)
19,COc1ccc2c3c([nH]c2c1)[C@@H](CO)N(Cc1ccncc1)CC31CN(C(=O)CN(C)C)C1,-0.567 (inactive)
20,CCCNC(=O)N1CC(=O)N2[C@@H](CO)[C@H](c3ccc(-c4ccc(C)cc4)cc3)[C@@H]2C1,-1.44 (inactive)
